Consider nine molecules from PubChem BioAssay (Tox21).

Records with an inconclusive call do not appear. Active and inactive are the calls of the source. Unless noted, calls come from the whole dose curve; as a rule, active = well fitted curve in the direction sought with a large enough effect in the repeat runs; inconclusive = weak or mixed curves; inactive = no such curve, though single readings can be large; an effect the other way counts as inactive or inconclusive.

Assay [1] can be described thus: qHTS assay to identify small molecule antagonists of the thyroid receptor (TR) signaling pathway - cell viability counter screen (AID 743064). Note: nearly all actives have a fitted effect of over 50% in size. A digest of the protocol:
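Plate GH3.TRE-Luc cells; incubate 4 h at 37 °C; add compound, then T3 to 1 nM final; incubate 23.5 h; add CellTiter-Fluor; incubate 30 min at 37 °C, 5% CO2; read fluorescence.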
A general note: In qHTS, concentration-response curves come from the screen itself.

Assay [2] in a line: qHTS assay to identify small molecule antagonists of the thyroid receptor (TR) signaling pathway (AID 743065). Note: series mostly up to about 70 µM; nearly all actives have a fitted effect of over 55% in size. Summed up: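 GH3.TRE-Luc rat pituitary cells carrying two TR response elements driving luciferase were plated for 4 h, given compound plus 1 nM T3 (final), and incubated 23.5 h at 37 C. ONE-Glo luminescence measured reporter inhibition; CellTiter-Fluor fluorescence tracked cytotoxicity.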

In assay [3] the test system is thyroid hormone receptor (rat, GH3 cells). Put plainly: qHTS assay to identify small molecule agonists of the thyroid receptor (TR) signaling pathway (AID 743066; calls by dose curve).
A short description of assay [4]: qHTS assay to identify small molecule antagonists of the estrogen receptor alpha (ER-alpha) signaling pathway - cell viability counter screen (AID 743074; calls by dose curve;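 note: HEK293 cells carrying ER-alpha-UAS-bla reporter stimulated with 17beta-estradiol; nearly all actives have a fitted effect of over 45% in size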).
Assay [5] in a line: qHTS assay to identify small molecule antagonists of the estrogen receptor alpha (ER-alpha) signaling pathway using the BG1 cell line - cell viability counter screen (AID 743081).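 Note: compound given together with 17beta-estradiol as the ER stimulus; series mostly up to about 70 µM; nearly all actives have a fitted effect of over 45% in size.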
The target of assay [6] is Aromatase (Homo sapiens) (UniProt P11511). Put plainly: qHTS assay to identify aromatase inhibitors (AID 743083). Note: series mostly up to about 70 µM; nearly all actives have a fitted effect of over 55% in size.
Assay [7] is described as follows: qHTS assay to identify aromatase inhibitors - cell viability counter screen (AID 743084).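 Note: cells stimulated with testosterone during compound exposure; nearly all actives have a fitted effect of over 55% in size.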
Assay [8] has as its target Aryl hydrocarbon receptor (Homo sapiens) (UniProt P35869). Put plainly: qHTS assay to identify small molecule that activate the aryl hydrocarbon receptor (AhR) signaling pathway (AID 743085).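 For activation: HG2L7.5c1 human HepG2 liver cells with stably integrated DRE-driven firefly reporter; series mostly up to about 70 µM.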 Note: nearly all actives have a fitted effect of over 15% in size. Note: potency is the fitted concentration of half-maximal effect. Summed up: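 Steps: seed HepG2-AhR-luc cells; allow 5 h at 37C; pin-transfer test compound or vehicle; incubate 24 h at 37C; add viability dye (30 min, 37C) and read fluorescence; add luciferase substrate (30 min, RT) and read luminescence.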

Assay [9] in a line: qHTS assay to identify small molecule that activate the aryl hydrocarbon receptor (AhR) signaling pathway - cell viability counter screen (AID 743086).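 Note: HepG2 liver cells carrying the AhR DRE luciferase reporter; series mostly up to about 70 µM; nearly all actives have a fitted effect of over 45% in size.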 Summed up: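 HepG2-AhR-luc (HG2L7.5c1) cells, 4000/well, were preincubated 5 h at 37C, exposed to compound in qHTS format for 24 hr at 37C, then given CellTiter-Fluor for 30 min; viability was read as fluorescence in the reporter wells.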

For assay [10], the target named is Peroxisome proliferator-activated receptor gamma (Homo sapiens) (UniProt P37231). As to the kind of experiment: qHTS assay to identify small molecule agonists of the peroxisome proliferator-activated receptor gamma (PPARg) signaling pathway (AID 743094; active = well fitted activation curve with a large enough effect in the signal ratio in the repeat runs, not every such curve was filed as active; the % refers to the signal ratio). A digest of the protocol:
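Fluorescence-based beta-lactamase readout in HEK293H PPARg UAS-bla cells after 17 h compound exposure (37C) and 1 h B/G FRET substrate incubation at room temperature.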

A short description of assay [11]: qHTS assay to identify small molecule antagonists of the peroxisome proliferator-activated receptor gamma (PPARg) signaling pathway - cell viability counter screen (AID 743194). Note: nearly all actives have a fitted effect of over 55% in size. A digest of the protocol:
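PPARg-UAS-bla HEK293H cells were plated, rested 5 h at 37 C, then treated with compounds plus rosiglitazone (50 nM final) for 17 h at 37 C; viability was then read by CellTiter-Glo luminescence after 30 min at room temperature.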

Assay [12] in a line: qHTS assay for small molecule agonists of the antioxidant response element (ARE) signaling pathway (AID 743202; active = well fitted activation curve with a large enough effect in the signal ratio in the repeat runs, not every such curve was filed as active; the % refers to the signal ratio; note: potency is the fitted concentration of half-maximal effect). Summed up:
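Following a 16 h, 37 C exposure of reporter HepG2 cells (ARE-driven beta-lactamase, 2,000 cells/well) to compounds, FRET substrate was applied for 2 h at room temperature and fluorescence intensity recorded.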

Assay [13] is described as follows: qHTS assay for small molecule activators of the heat shock response signaling pathway (AID 743210; active = well fitted activation curve with a large enough effect in the signal ratio in the repeat runs, with a control signal flat, not every such curve was filed as active; the % refers to the signal ratio; note: series mostly up to about 63 µM). A digest of the protocol: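 Heat shock element–beta-lactamase HeLa reporter cells; qHTS with compounds for 5 h at 37 C; detection by FRET substrate fluorescence after 2.5 h at RT.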
Assay [14] has as its target Peroxisome proliferator-activated receptor gamma (Homo sapiens) (UniProt P37231). Put plainly: qHTS assay to identify small molecule antagonists of the peroxisome proliferator-activated receptor gamma (PPARg) signaling pathway (AID 743191; calls by dose curve; note: series mostly up to about 63 µM; nearly all actives have a fitted effect of over 30% in size). A digest of the protocol: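 GeneBLAzer PPARg UAS-bla HEK293H cells carrying a UAS-driven beta-lactamase reporter were plated at 3000 cells/well, preincubated 5 h at 37C, then given compound for 17 h at 37C; LiveBLAzer B/G FRET substrate was read after 1 h at room temperature.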

The nature of assay [15]: qHTS assay for small molecule agonists of the antioxidant response element (ARE) signaling pathway - cell viability counter screen (AID 743203; calls by dose curve; note: nearly all actives have a fitted effect of over 55% in size). Summed up:
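Parallel cytotoxicity read-out for the ARE-bla screen: HepG2 reporter cells, 16 hrs with compounds, then CellTiter-Glo luminescence.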

The nature of assay [16]: qHTS assay for small molecule activators of the heat shock response signaling pathway - cell viability counter screen (AID 743209). Note: nearly all actives have a fitted effect of over 50% in size. Summed up: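 To flag cytotoxic compounds, HSE-bla HeLa cells plated at 1500 cells/well were dosed for 5 h at 37 C, followed by the reporter FRET read and then CellTiter-Glo, with luminescence recorded 30 min after reagent addition.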
The target of assay [17] is Estrogen receptor (Homo sapiens) (UniProt P03372). As to the kind of experiment: qHTS assay to identify small molecule agonists of the estrogen receptor alpha (ER-alpha) signaling pathway (AID 743075; calls by dose curve;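 note: HEK293 GripTite cells with ER-alpha and UAS-driven beta-lactamase reporter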).
Assay [18] shares this target. As to the kind of experiment: qHTS assay to identify small molecule agonists of the estrogen receptor alpha (ER-alpha) signaling pathway using the BG1 cell line (AID 743079). Note: nearly all actives have a fitted effect of over 20% in size. Note: potency is the fitted concentration of half-maximal effect.
A short description of assay [19]: qHTS assay to identify small molecule antagonists of the estrogen receptor alpha (ER-alpha) signaling pathway using the BG1 cell line (AID 743080; calls by dose curve;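 note: BG1 cells stimulated with 17beta-estradiol alongside compound; series mostly up to about 70 µM; nearly all actives have a fitted effect of over 25% in size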). A digest of the protocol:
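Endogenous full-length ER-alpha in BG1-Luc-4E2 cells drives a stably integrated 4×ERE luciferase gene; compounds were tested against 17beta-estradiol over 21.5 h, with luminescence and multiplexed viability fluorescence recorded.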

Assay [20] deals with Estrogen receptor (Homo sapiens) (UniProt P03372). Put plainly: qHTS assay to identify small molecule antagonists of the estrogen receptor alpha (ER-alpha) signaling pathway (AID 743069; active = well fitted curve in the direction sought with a large enough effect in the signal ratio in the repeat runs, not every such curve was filed as active; the % refers to the signal ratio). Summed up: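 A 17beta-estradiol challenge was applied right after compound transfer to ER-alpha-UAS-bla HEK293 cells previously kept in charcoal-stripped serum. Plates stood 18 hr at 37C and 5% CO2; fluorescence was read following 2 hr FRET substrate loading at room temperature.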

Sequence of Aromatase (Homo sapiens) (P11511 whole entry, looked up): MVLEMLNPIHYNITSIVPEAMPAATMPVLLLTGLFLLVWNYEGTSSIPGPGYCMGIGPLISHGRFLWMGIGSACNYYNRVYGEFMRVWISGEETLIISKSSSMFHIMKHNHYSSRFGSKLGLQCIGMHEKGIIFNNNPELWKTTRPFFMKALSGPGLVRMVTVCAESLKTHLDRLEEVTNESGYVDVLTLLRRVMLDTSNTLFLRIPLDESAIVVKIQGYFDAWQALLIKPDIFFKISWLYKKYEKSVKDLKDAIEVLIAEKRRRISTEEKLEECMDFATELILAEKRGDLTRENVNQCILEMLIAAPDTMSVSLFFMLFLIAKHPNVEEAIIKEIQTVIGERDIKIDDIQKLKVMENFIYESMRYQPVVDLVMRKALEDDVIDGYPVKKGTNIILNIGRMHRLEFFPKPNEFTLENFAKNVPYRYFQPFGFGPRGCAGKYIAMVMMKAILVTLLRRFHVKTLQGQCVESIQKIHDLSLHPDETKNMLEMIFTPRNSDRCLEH
Sequence of Estrogen receptor (Homo sapiens) (P03372 whole entry, looked up): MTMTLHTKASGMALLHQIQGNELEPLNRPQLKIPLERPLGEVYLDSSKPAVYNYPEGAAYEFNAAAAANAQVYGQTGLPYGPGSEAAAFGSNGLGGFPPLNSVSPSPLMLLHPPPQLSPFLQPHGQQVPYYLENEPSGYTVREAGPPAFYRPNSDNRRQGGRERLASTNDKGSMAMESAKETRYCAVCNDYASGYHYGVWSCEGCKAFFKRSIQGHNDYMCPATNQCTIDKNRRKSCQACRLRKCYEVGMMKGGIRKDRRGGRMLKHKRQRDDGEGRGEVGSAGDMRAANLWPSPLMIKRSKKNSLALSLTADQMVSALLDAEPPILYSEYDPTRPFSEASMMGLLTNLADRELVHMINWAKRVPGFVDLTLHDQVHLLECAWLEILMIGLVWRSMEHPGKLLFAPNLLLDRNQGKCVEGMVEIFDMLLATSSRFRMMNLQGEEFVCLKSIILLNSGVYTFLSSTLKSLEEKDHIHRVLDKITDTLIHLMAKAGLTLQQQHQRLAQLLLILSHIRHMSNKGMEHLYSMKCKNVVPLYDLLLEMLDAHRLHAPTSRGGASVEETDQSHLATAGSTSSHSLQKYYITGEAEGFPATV
Sequence of Peroxisome proliferator-activated receptor gamma (Homo sapiens) (P37231 whole entry, looked up): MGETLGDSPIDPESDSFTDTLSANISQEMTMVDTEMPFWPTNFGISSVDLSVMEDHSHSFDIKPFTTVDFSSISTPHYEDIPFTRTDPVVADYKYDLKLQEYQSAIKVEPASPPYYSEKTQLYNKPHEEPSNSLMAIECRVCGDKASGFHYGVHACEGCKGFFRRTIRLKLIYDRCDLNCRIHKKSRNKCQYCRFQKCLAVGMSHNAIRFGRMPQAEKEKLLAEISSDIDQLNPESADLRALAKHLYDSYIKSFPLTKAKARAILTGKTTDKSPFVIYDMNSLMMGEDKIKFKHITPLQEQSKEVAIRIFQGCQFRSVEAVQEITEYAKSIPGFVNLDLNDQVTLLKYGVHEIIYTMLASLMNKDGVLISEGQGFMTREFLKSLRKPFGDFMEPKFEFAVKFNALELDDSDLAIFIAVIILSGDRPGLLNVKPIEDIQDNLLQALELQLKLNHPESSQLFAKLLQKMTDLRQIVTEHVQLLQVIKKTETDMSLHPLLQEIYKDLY
Sequence of Aryl hydrocarbon receptor (Homo sapiens) (P35869 whole entry, looked up): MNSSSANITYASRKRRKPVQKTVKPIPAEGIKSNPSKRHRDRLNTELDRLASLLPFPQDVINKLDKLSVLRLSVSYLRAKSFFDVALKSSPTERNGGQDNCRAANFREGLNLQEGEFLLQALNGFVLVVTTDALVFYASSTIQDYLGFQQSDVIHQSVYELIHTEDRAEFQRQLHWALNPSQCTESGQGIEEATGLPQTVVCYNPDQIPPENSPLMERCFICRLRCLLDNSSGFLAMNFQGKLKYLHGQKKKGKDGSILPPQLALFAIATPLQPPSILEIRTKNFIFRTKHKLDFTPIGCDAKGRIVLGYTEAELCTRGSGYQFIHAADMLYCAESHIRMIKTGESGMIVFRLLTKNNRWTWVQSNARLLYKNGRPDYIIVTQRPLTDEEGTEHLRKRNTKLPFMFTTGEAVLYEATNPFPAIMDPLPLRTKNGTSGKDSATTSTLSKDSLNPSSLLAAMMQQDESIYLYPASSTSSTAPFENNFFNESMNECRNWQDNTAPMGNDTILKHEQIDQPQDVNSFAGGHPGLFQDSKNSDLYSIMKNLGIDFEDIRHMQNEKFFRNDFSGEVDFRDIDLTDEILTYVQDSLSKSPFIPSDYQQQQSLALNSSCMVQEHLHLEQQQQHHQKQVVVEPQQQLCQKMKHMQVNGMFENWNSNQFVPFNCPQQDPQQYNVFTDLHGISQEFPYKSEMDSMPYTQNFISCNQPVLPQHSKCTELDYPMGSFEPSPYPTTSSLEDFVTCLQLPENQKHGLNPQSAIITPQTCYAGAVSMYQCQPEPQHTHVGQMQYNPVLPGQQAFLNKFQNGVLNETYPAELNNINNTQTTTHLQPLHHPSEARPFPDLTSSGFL

As to `C=CC(O)CCCCC` (configuration not stated), the Potency result in assay [1], in [2], in assay [5], in [6], in assay [7] and in assay [8] was “inactive” each time. In addition, the Potency result in assay [9], in [10], in [11] and in [12] was “inactive” throughout. The molecule was classed as inactive in [3], in [4] and in assay [13].

Consider `CCOc1ccc2c(c1)C(C)CC(C)(C)N2` (configuration not stated), for which the Potency result in [1], in [2], in [5], in assay [6], in assay [7] and in [9] was “inactive” in each case. In addition, the Potency entry in assay [10], in [14], in assay [11], in assay [12] and in assay [15] was “inactive” throughout. For the same molecule, the call in assay [3], in [4], in [16] and in assay [13] was inactive.

Take `CCOc1ccccc1O`: the Potency result in [1], in assay [2], in [5], in assay [6], in assay [7] and in assay [8] was “inactive” each time. Also, the Potency result in [9], in [11] and in [12] was “inactive” throughout. Also, the molecule was classed as inactive in assay [3], in assay [4], in assay [16] and in assay [13].

`CC(CN=Cc1ccccc1O)N=Cc1ccccc1O` (configuration not stated): the Potency result in assay [1], in assay [2], in [5], in assay [6], in assay [7] and in assay [9] was “inactive” throughout. Moreover, the Potency entry in [10], in assay [14], in [11] and in assay [15] was “inactive” each time. Further, the molecule was classed as inactive in assay [3], in [4] and in assay [16]. Also, the Potency in [8] is 27.3 µM (active).

On to `CC(C)CCCCCCCOC(=O)c1ccc(C(=O)OCCCCCCCC(C)C)c(C(=O)OCCCCCCCC(C)C)c1`, for which the Potency result in assay [1], in assay [2], in assay [5], in assay [6], in assay [7] and in assay [8] was “inactive” in each case. In addition, the Potency result in [10], in assay [14], in [11] and in [15] was “inactive” in each case. In addition, the call in assay [3], in assay [4] and in [16] was inactive.

Turning to `Nc1cccc2c(=O)[nH][nH]c(=O)c12`, the Potency entry in assay [1], in assay [2], in [17], in assay [18], in assay [19] and in assay [5] was “inactive” throughout. Besides, the Potency entry in assay [6], in [7], in assay [8], in [9], in [10] and in [14] was “inactive” each time. Also, the Potency result in assay [11], in assay [12] and in assay [15] was “inactive” each time. Further, the molecule was classed as inactive in [3], in [4] and in [13].

For `CCc1ccc2c(c1)C(=O)c1ccccc1C2=O`, the Potency entry in [1], in assay [2], in assay [17], in [5], in assay [6] and in assay [7] was “inactive” throughout. In addition, the Potency entry in assay [9], in assay [11] and in assay [15] was “inactive” throughout. The molecule was called inactive in [3], in assay [4], in [16] and in assay [13]. Further, the Potency in [18] is 27.3 µM (active); in [8], 27.3 µM (active); in assay [12], 34.4 µM (active).

In the case of `CC1(C)[C@@H]2CC[C@]3(C2)[C@@H]1C(=O)CCC3(C)C`, the Potency result in [1], in [2], in [20], in [17], in assay [18] and in assay [19] was “inactive” each time. Besides, the Potency entry in assay [5], in assay [7], in [8], in [9], in assay [11] and in assay [12] was “inactive” in each case. Further, the Potency entry in assay [15] was “inactive”. Besides, the result in assay [3], in assay [16] and in assay [13] was inactive.

Consider `COC(=O)C(C)(C)C`, for which the Potency entry in [1], in assay [2], in assay [5], in [6], in [7] and in assay [8] was “inactive” each time. Also, the Potency entry in assay [9], in assay [10], in [14], in assay [11] and in assay [12] was “inactive” each time. For the same molecule, the molecule was classed as inactive in assay [3], in [4] and in [13].
